According to PubChem BioAssay (NCI):
About 79,000 compounds went through this panel and 15% of them were active in at least one assay; those are over-represented in the sample as a whole. Calls of active or inactive are those of the source. Rule as the data show it: active = growth inhibition above about 70%; inactive = the rest.

Key:
[1] = NCI Yeast Anticancer Drug Screen. Data for the rad52 strain (AID 147);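 also: 0% = growth of vehicle-treated control cultures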; conditions: S. cerevisiae rad52 mutant growth inhibition, stronger effect = higher value
Method in brief: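 The repair-mutant yeast strain was incubated with compounds, then growth was read and inhibition derived relative to vehicle.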

[2] = NCI Yeast Anticancer Drug Screen. Data for the wt1 strain (AID 149);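 also: 0% = growth of vehicle-treated wt1 cultures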; conditions: S. cerevisiae wt1 strain (SPY 50644) growth inhibition, stronger effect = higher value
Method in brief: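 wt1 yeast, compound-treated; % growth inhibition vs vehicle control.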

[3] = NCI Yeast Anticancer Drug Screen. Data for the rad50EPP+ strain (AID 151);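 also: 0% = growth of vehicle-treated control cultures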; conditions: S. cerevisiae rad50 mutant strain, stronger effect = higher value
Method in brief: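 Vehicle-normalised growth inhibition; rad50EPP+ yeast strain, altered in DNA damage repair, compound-treated.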

[4] = NCI Yeast Anticancer Drug Screen. Data for the rad50 strain (AID 155);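 also: 0% = growth of vehicle-only cultures of the same strain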; conditions: S. cerevisiae rad50 strain growth inhibition, stronger effect = higher value
Method in brief: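 Genetically altered yeast (DNA repair pathway); compound treatment; growth inhibition vs vehicle ctrl.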

[5] = NCI Yeast Anticancer Drug Screen. Data for the mec2-1 strain (AID 157); conditions: S. cerevisiae mec2-1 strain, stronger effect = higher value
Method in brief: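 Mutant yeast (mec2-1) grown with compound; growth inhibition relative to vehicle control reported.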

[6] = NCI Yeast Anticancer Drug Screen. Data for the rad14 strain (AID 159);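 also: 0% = growth of vehicle-treated control cultures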; conditions: S. cerevisiae rad14 strain growth inhibition, stronger effect = higher value
Method in brief: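 Test compounds were applied to a repair-deficient yeast strain. Its growth was then compared with that of cultures given vehicle alone, and inhibition was expressed relative to those controls.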

[7] = NCI Yeast Anticancer Drug Screen. Data for the sgs1 mgt1 strain (AID 161);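 also: 0% = growth of cultures given vehicle only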; conditions: S. cerevisiae sgs1 mgt1 strain, stronger effect = higher value
Method in brief: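 Growth of a repair-deficient yeast mutant was monitored after compound treatment and expressed as inhibition relative to vehicle-treated cultures.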

[8] = NCI Yeast Anticancer Drug Screen. Data for the CLN2oe strain (AID 163);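 also: 0% = growth of vehicle-only control cultures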; conditions: S. cerevisiae CLN2oe strain, stronger effect = higher value
Method in brief: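 Compounds are applied to yeast harbouring a defined cell-cycle control change; reduced growth compared with vehicle-treated controls gives the value.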

[9] = NCI Yeast Anticancer Drug Screen. Data for the cln2 rad14 strain (AID 165);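 also: 0% = growth equal to vehicle treated cultures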; conditions: S. cerevisiae cln2 rad14 strain, stronger effect = higher value
Method in brief: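 Readout is yeast growth inhibition versus vehicle-treated controls, using a strain with cln2 and rad14 alterations exposed to compound.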

[10] = NCI Yeast Anticancer Drug Screen. Data for the bub3 strain (AID 167); conditions: S. cerevisiae bub3 mutant strain, stronger effect = higher value
Method in brief: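 Yeast carrying a defined mutation is treated with each compound, and growth is compared with that of vehicle-exposed cells to give inhibition.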

[11] = NCI Yeast Anticancer Drug Screen. Data for the wt2 strain (AID 169);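 also: 0% = growth of vehicle-treated yeast cultures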; conditions: S. cerevisiae wt2 strain growth inhibition, stronger effect = higher value
Method in brief: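 Against vehicle-treated controls, the growth of yeast exposed to each compound was compared, and the inhibition was recorded.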

[12] = NCI Yeast Anticancer Drug Screen. Data for the mlh1 strain (AID 171);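 also: 0% = growth of vehicle-treated control cultures of the same strain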; conditions: S. cerevisiae mlh1 strain growth inhibition, stronger effect = higher value
Method in brief: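 Measured: yeast growth. Reference: vehicle-treated controls. Organism: strain with a defined alteration affecting DNA damage repair or cell cycle control, treated with compound.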

[13] = NCI Yeast Anticancer Drug Screen. Data for the sgs1 strain (AID 173);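 also: 0% = growth of vehicle-only control cultures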; conditions: S. cerevisiae sgs1 mutant, stronger effect = higher value
Method in brief: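 Each compound was added to cultures of the altered yeast strain. Growth was recorded, and inhibition was derived by comparison with vehicle controls.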

[14] = NCI Yeast Anticancer Drug Screen. Data for the mlh1 rad18 strain (AID 175); conditions: S. cerevisiae mlh1 rad18 strain growth inhibition, stronger effect = higher value
Method in brief: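 Genetically defined yeast (DNA repair-deficient) exposed to compounds; growth inhibition determined relative to vehicle.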

[15] = NCI Yeast Anticancer Drug Screen. Data for the rad18 strain (AID 177); conditions: S. cerevisiae rad18 mutant growth inhibition, stronger effect = higher value
Method in brief: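 Vehicle-treated cultures served as the baseline for scoring compound-induced growth inhibition in DNA-repair-mutant yeast.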

[16] = at 5.0 µM (retest, dose inferred, filed as 0.5)
[17] = at 50.0 µM (retest, dose inferred, filed as 5.0)

Measured: growth inhibition

S=c1cn[nH]c2ccc(Br)cc12
inactive: [1]; at 1.2 µM -1% | [1]; at 3.7 µM 8% | [1]; at 11.0 µM 10% | [1]; at 33.0 µM 52% | [2]; at 1.2 µM -5% | [2]; at 3.7 µM -6% | [2]; at 11.0 µM -11% | [2]; at 33.0 µM 1% | [2]; at 100.0 µM 43% | [3]; at 1.2 µM -2% | [3]; at 3.7 µM -1% | [3]; at 11.0 µM 17% | [4]; at 1.2 µM -3% | [4]; at 3.7 µM -9% | [4]; [16] -152% | [4]; at 11.0 µM 13% | [4]; [17] 66% | [4]; at 50.0 µM 69.5% | [5]; at 1.2 µM 2% | [5]; at 3.7 µM -3% | [5]; [16] -53% | [5]; at 11.0 µM -6% | [5]; at 33.0 µM 8% | [5]; [17] -9% | [5]; at 50.0 µM 56.3% | [5]; at 100.0 µM 53% | [6]; at 1.2 µM 2% | [6]; at 3.7 µM 4% | [6]; at 11.0 µM 5% | [6]; at 33.0 µM 30% | [6]; at 100.0 µM 62% | [7]; [16] -58% | [7]; [17] 61% | [7]; at 50.0 µM 68.9% | [8]; at 1.2 µM -4% | [8]; at 3.7 µM -4% | [8]; at 11.0 µM -5% | [8]; at 33.0 µM 40% | [9]; [16] -68% | [9]; [17] -20% | [9]; at 50.0 µM 35.9% | [10]; at 1.2 µM -12% | [10]; at 3.7 µM -9% | [10]; [16] -79% | [10]; at 11.0 µM -12% | [10]; at 33.0 µM 52% | [10]; [17] 60% | [11]; at 1.2 µM -4% | [11]; at 3.7 µM -3% | [11]; at 11.0 µM -5% | [11]; at 33.0 µM 20% | [11]; at 100.0 µM 40% | [12]; at 1.2 µM 4% | [12]; at 3.7 µM -7% | [12]; at 11.0 µM -5% | [12]; at 33.0 µM 46% | [13]; at 1.2 µM -2% | [13]; at 3.7 µM -6% | [13]; at 11.0 µM -5% | [13]; at 33.0 µM 61% | [14]; [16] -109% | [15]; at 1.2 µM 0% | [15]; at 3.7 µM 2% | [15]; at 11.0 µM 26%
active: [1]; at 100.0 µM 74% | [3]; at 33.0 µM 70% | [3]; at 100.0 µM 83% | [4]; at 33.0 µM 78% | [4]; at 100.0 µM 85% | [8]; at 100.0 µM 76% | [10]; at 50.0 µM 77% | [10]; at 100.0 µM 72% | [12]; at 100.0 µM 73% | [13]; at 100.0 µM 85% | [14]; [17] 75% | [14]; at 50.0 µM 85.6% | [15]; at 33.0 µM 86% | [15]; at 100.0 µM 89%

Nc1nc2c(c(=O)[nH]1)NC(CCNc1ccc(C(=O)O)cc1)CN2 (stereo not drawn)
inactive: [1]; at 1.2 µM -2% | [1]; at 3.7 µM 1% | [1]; at 11.0 µM -5% | [1]; at 33.0 µM 2% | [1]; at 100.0 µM -5% | [2]; at 1.2 µM 1% | [2]; at 3.7 µM 1% | [2]; at 11.0 µM 2% | [2]; at 33.0 µM 1% | [2]; at 100.0 µM -1% | [3]; at 1.2 µM -3% | [3]; at 3.7 µM -4% | [3]; at 11.0 µM -3% | [3]; at 33.0 µM -2% | [3]; at 100.0 µM -5% | [4]; at 1.2 µM -3% | [4]; at 3.7 µM 2% | [4]; [16] 14% | [4]; at 11.0 µM -5% | [4]; at 33.0 µM -4% | [4]; [17] 12% | [4]; at 50.0 µM -12.1% | [4]; at 100.0 µM -1% | [5]; at 1.2 µM -1% | [5]; at 3.7 µM 2% | [5]; [16] 7% | [5]; at 11.0 µM 4% | [5]; at 33.0 µM 2% | [5]; [17] 18% | [5]; at 50.0 µM -35.5% | [5]; at 100.0 µM -13% | [6]; at 1.2 µM 0% | [6]; at 3.7 µM -6% | [6]; at 11.0 µM 2% | [6]; at 33.0 µM 3% | [6]; at 100.0 µM 6% | [7]; [16] 11% | [7]; [17] -2% | [7]; at 50.0 µM -0.75% | [8]; at 1.2 µM -2% | [8]; at 3.7 µM -3% | [8]; at 11.0 µM -3% | [8]; at 33.0 µM 1% | [8]; at 100.0 µM 2% | [9]; [16] 31% | [9]; [17] 39% | [9]; at 50.0 µM 2.45% | [10]; at 1.2 µM 2% | [10]; at 3.7 µM 2% | [10]; [16] -13% | [10]; at 11.0 µM 0% | [10]; at 33.0 µM -1% | [10]; [17] 6% | [10]; at 50.0 µM 6.15% | [10]; at 100.0 µM 24% | [11]; at 1.2 µM 0% | [11]; at 3.7 µM 2% | [11]; at 11.0 µM 1% | [11]; at 33.0 µM 0% | [11]; at 100.0 µM 3%
